TexasRed fluor: Texas Red fluorescence interference in TRb-SRC2 counter-screen; TRb/SRC2 Texas Red total fluorescence interference; Potency, µM (top dose mostly 106 µM), inactives show at the highest dose fluorescence change, negative = quenching; actives 0.29% (n = 280,000); active = well fitted curve in either direction with a large enough effect; inconclusive = small, poorly fitted or top-dose-only effect; note: potency is the fitted concentration of half-maximal effect
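Flags fluorescent or light-absorbing compounds by total fluorescence, S + 2P, at 555 nm excitation and 632 nm emission. Mixture: 20 nM Texas Red SRC2 peptide, 0.6 uM human TRb LBD, 1 uM T3, 5% DMSO; compound exposure 5 h at ambient temperature.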
PNC inhibitor: inhibitors of perinucleolar compartment assembly; PC3M PTB-GFP, PNC prevalence imaging, 16 h; active compounds read low; actives 3.1% (n = 140,000); activity change (PNC), negative = inhibition, % at 10 µM;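 active = readout at or below -70, meaning at least 70% loss of cells showing the perinucleolar compartment, a nuclear body marking cancer cells; inconclusive = readout between -30 and a set limit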;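 note: plate controls were DMSO wells for no effect and camptothecin positive control wells for full effect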
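Read-out is percentage of cells bearing a perinucleolar compartment, from automated 20x imaging of fixed, Hoechst-stained PC3M PTB-GFP cells. Cells were seeded 4 h, then exposed 16 h to compound (23 nl of library stock) in duplicate plates.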
Tau fluor counter: counter-screen for tau fibril formation inhibitors | tau K18 P301L Alexa594 fluorescence, heparin fibrillization | actives 0.93% (n = 280,000) | Potency, µM (highest dose often 57.7 µM), without a hit: at the highest dose activity change, negative = decrease; note: potency is the fitted concentration of half-maximal effect; nearly all actives have a fitted effect of over 55% in size
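Human tau K18 P301L (15 uM unlabeled, 0.24 uM Alexa 594-labeled) in 100 mM sodium acetate pH 7 with 20 uM heparin, 6 hr at 37 C. ThT 30 uM added, 1 hr ambient; Alexa 594 FP and total fluorescence read at 555/632 nm.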
Tau fibril FP: tau fibrillization inhibition (FP). Potency, µM (top dose mostly 57.7 µM), for the others: top-dose activity, negative = inhibition, usual class: inhibitors. AID 1468. P10636. K18 P301L tau heparin fibrillization, Alexa594 FP, 6 h. actives 0.39% (n = 280,000); note: potency is the fitted concentration of half-maximal effect; nearly all actives have a fitted effect of over 55% in size
Target sequence (P10636 561-689 P618L limits assumed): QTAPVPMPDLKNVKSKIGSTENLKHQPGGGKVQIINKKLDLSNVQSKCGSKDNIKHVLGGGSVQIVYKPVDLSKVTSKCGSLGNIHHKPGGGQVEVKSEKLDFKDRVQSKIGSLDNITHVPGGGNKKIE
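Read-out: fluorescence polarization of Alexa 594-labeled tau (0.24 uM), 555 nm excitation, 632 nm emission. Mixtures held 15 uM unlabeled K18 P301L, compound and 20 uM heparin, pH 7 acetate buffer, incubated 6 hr at 37 C.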
TRb-SRC2 inh: inhibitors of human thyroid hormone receptor beta-SRC2 interaction | P10828 | TRbeta-SRC2 peptide binding, fluorescence polarization; receptor liganded with 1 µM T3 | Potency, µM (highest dose often 106 µM), without a hit: at the highest dose activity change, negative = inhibition, hits mostly inhibitors | actives 0.065% (n = 280,000) | AID 1469;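 note: potency is the fitted concentration of half-maximal effect; plate controls were bound peptide for no effect and peptide without receptor for full effect; nearly all actives have a fitted effect of over 50% in size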
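Assay buffer: 20 mM Tris-HCl, 100 mM NaCl, 10% glycerol, 1 mM EDTA, 0.01% NP-40, 1 mM DTT, 1 uM T3, 5% DMSO; TRb LBD 0.6 uM, Texas Red SRC2 20 nM; FP after 5 hr.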
Tau ThT inhib: blocks human tau fibril formation measured by thioflavin T. actives 2.1% (n = 270,000). recombinant tau K18 P301L (four-repeat tau fragment), heparin-induced fibrillization, ThT fluorescence. AID 1460. Potency, µM (titrated, usually from 57.4 µM), without a hit: at the highest dose activity, negative = inhibition, actives largely listed as inhibitors; note: potency is the fitted concentration of half-maximal effect; nearly all actives have a fitted effect of over 55% in size
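Heparin-induced fibrillization of the P301L-mutant K18 repeat-domain fragment of human tau was followed by ThT binding in quantitative high-throughput format.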
* hit, by the source's call; [ ] = another dose, or the depositor's remark. Rows were chosen to be rich in hits. Some 4.6% of all compounds tested hit in one or more screens of this group. Unless noted, calls come from the whole dose curve; as a rule, active = well fitted curve in the direction sought with a large enough effect; inconclusive = small, poorly fitted or top-dose-only effect, or another doubt; inactive = no such curve, though single readings can be large; an effect the other way counts as inactive or inconclusive. Unless noted, % is set by controls: 0 for no effect and ±100 for the full control effect.

Screening Nn1cnc2c([nH]c3ccccc32)c1=O returned TexasRed fluor 1122µM*[quencher], PNC inhibitor 45, Tau fluor counter -2%, Tau fibril FP 5%, TRb-SRC2 inh -20%[53 µM] and Tau ThT inhib 5%.
CCc1ccc(N2CSC3=C(C#N)C(c4cccs4)CC(=O)N3C2)cc1 (stereo not given) was read as TexasRed fluor -1%, PNC inhibitor -20, Tau fluor counter -19%, Tau fibril FP inconclusive, TRb-SRC2 inh 4% and Tau ThT inhib 13µM*.
Screening NNc1nc2sc3c(c2c(=O)n1Cc1ccccc1)CCC3 returned TexasRed fluor -7%, Tau fluor counter -21%, Tau fibril FP -2%, TRb-SRC2 inh -8% and Tau ThT inhib inconclusive.
`CC(=O)N1CCc2c(sc3c2c(=O)n(-c2ccccc2)c(=O)n3Cc2ccccc2Cl)C1` gave TexasRed fluor 0%, PNC inhibitor -114*, Tau fluor counter -4%, Tau fibril FP 2%, TRb-SRC2 inh -5% and Tau ThT inhib -5%.
For Cc1nn(C)c(C)c1NC(=O)/C(C#N)=C\N(C)C the results were TexasRed fluor -4%, Tau fluor counter -9%, Tau fibril FP -2%, TRb-SRC2 inh -4% and Tau ThT inhib -9%.
Cc1ccsc1/C=C/C1=Cc2c(sc(NC(=O)CSc3n[nH]c(N)n3)c2C#N)C(C)(C)C1 was read as TexasRed fluor -5%, PNC inhibitor -29, Tau fluor counter inconclusive, Tau fibril FP -13%, TRb-SRC2 inh 24% and Tau ThT inhib 16µM*.
Screening CN(CCO)CCOCCOc1cccc2ccccc12 returned TexasRed fluor 0%, Tau fluor counter 1%, Tau fibril FP 3%, TRb-SRC2 inh -4% and Tau ThT inhib -4%.
For COc1ccc2c(c1OC)C(=O)N1N=C(c3ccc(Cl)cc3)CC21 (stereo not given) the results were TexasRed fluor 4%, PNC inhibitor -93*, Tau fluor counter -11%, Tau fibril FP 2%, TRb-SRC2 inh 1% and Tau ThT inhib -4%.
For O=C(N/C(=C\c1ccco1)C(=O)N1CCCC1)c1cccs1 the results were TexasRed fluor 0%, PNC inhibitor inconclusive, Tau fluor counter -1%, Tau fibril FP -7%, TRb-SRC2 inh 1% and Tau ThT inhib -9%.
Screening CC(C)=CC[C@@H](O)C1=CC(=O)c2c(O)ccc(O)c2C1=O returned TexasRed fluor 28µM*[quencher], Tau fluor counter inconclusive, Tau fibril FP 13µM*, TRb-SRC2 inh -3% and Tau ThT inhib 4.5µM*.
For COc1ccc(Nc2nc(Nc3ccc(OC)cc3)nc(SC3=NCCS3)n2)cc1 the results were TexasRed fluor -2%, PNC inhibitor -20, Tau fluor counter 14µM*[quencher], Tau fibril FP 14%, TRb-SRC2 inh 1% and Tau ThT inhib inconclusive.
CC1CCN(C(=O)CSc2nnc(-c3ccc(S(=O)(=O)N4CCOCC4)cc3)n2C)CC1 was read as TexasRed fluor -3%, PNC inhibitor -100*, Tau fluor counter 2%, Tau fibril FP 0%, TRb-SRC2 inh -4% and Tau ThT inhib 2%.
`O=C1/C(=C\c2ccco2)SC(=S)N1c1ccccc1` gave TexasRed fluor inconclusive, PNC inhibitor -5, Tau fluor counter inconclusive, Tau fibril FP inconclusive, TRb-SRC2 inh 10% and Tau ThT inhib 25µM*.
O=C(Cc1ccc(F)cc1)N/N=C/c1ccc(-c2ccc(Cl)c(C(=O)O)c2)o1 was read as TexasRed fluor 0%, Tau fluor counter 3%, Tau fibril FP 6%, TRb-SRC2 inh -10% and Tau ThT inhib -1%.
Screening COc1ccc(/C(C)=N/Nc2cccc(C(=O)O)c2)cc1OC returned TexasRed fluor 0%, Tau fluor counter -1%, Tau fibril FP -1%, TRb-SRC2 inh -11% and Tau ThT inhib inconclusive.
Screening CN(C)C1=NC(=O)/C(=C\c2ccccc2)S1 returned TexasRed fluor -1%, Tau fluor counter 0%, Tau fibril FP -4%, TRb-SRC2 inh 1% and Tau ThT inhib -2%.

High-throughput results deposited in PubChem BioAssay by National Center for Advancing Translational Sciences (NCATS).
